A selection: hits, their analogues and other compounds. The true share with any hit is near 1.4%.
BJeLR viability: kills HRASV12-expressing BJeLR cells | AID 1554 | inhibition, % (test concentration not listed) | BJeLR (HRASV12) viability, CellTiter-Glo ATP luminescence, 48 h | 300,000 compounds, 0.17% hits; in the data active means inhibition above about 50%
DUSP3 inh: inhibitors of human VHR1 phosphatase (DUSP3); recombinant VHR phosphatase, pNPP absorbance; inhibition, % at 13.3 µM; AID 1654; P51452; 290,000 compounds, 0.52% hits; in the data active means inhibition above about 50%
Target sequence (P51452 whole entry, looked up): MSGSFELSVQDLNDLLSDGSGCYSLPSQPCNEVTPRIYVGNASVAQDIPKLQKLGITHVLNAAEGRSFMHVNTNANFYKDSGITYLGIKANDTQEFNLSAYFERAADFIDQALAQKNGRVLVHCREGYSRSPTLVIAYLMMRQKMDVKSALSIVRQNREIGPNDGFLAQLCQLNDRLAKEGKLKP
MazF activator: MazEF (E. coli) toxin RNase activation; 350,000 compounds, 0.32% hits; AID 504720; activation, % at 20 µM; FAM/BHQ RNA-DNA oligo cleavage fluorescence, 5 h; in the data active means activation above about 50%
Target sequence (P0AE70 whole entry, looked up): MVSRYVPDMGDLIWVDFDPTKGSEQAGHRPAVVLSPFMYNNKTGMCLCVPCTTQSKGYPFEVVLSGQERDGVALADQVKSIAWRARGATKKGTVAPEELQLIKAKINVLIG
CCHF vOTU inh-1: CCHFV vOTU protease inhibition. Pep-AMC fluorescence. inhibition, % at 11.5 µM. 370,000 compounds, 0.55% hits; further: 0% = vehicle wells with enzyme and 100% = no enzyme wells
3CLpro inhibitor: SARS-CoV 3CLpro protease inhibition; recombinant SARS-CoV 3CLpro, quenched FRET peptide cleavage; P0C6X7; inhibition, % at 6 µM; AID 1706; 290,000 compounds, 0.14% hits; in the data active means inhibition above about 12%
CCHF vOTU inh-2: confirmation of CCHF virus vOTU protease inhibitors; inhibition, % at 11.5 µM; shares compounds with CCHF vOTU inh-1; Recombinant CCHFV vOTU, Pep-AMC fluorescence; 1,900 compounds, 17% hits; AID 686976
Numbers without * were called inactive; / = no result given. Unless noted, no stated cut-off is given here; in the data, active means inhibition above about 30%; inactive means the rest.

SMILES	BJeLR viability	DUSP3 inh	MazF activator	CCHF vOTU inh-1	3CLpro inhibitor	CCHF vOTU inh-2
CN(Cc1ccccc1)C(=O)OCc1cn(Cc2ccc(F)cc2)nn1	/	/	/	8.7	/	/
O=C(CCCN1C(=O)/C(=C\c2ccccc2)SC1=S)N1CCOCC1	/	/	6.1	4.6	/	/
COc1ccc(CCC[C@@H](CCC(=O)N(c2ccccc2)c2ccccc2)CCc2ccccc2)cc1	/	/	/	4.6	/	/
Cc1nnc(N/N=C/c2ccc(-c3ccccc3F)o2)n1N	-5.4	29.5	-4.7	79.1*	6.5	5.1
CC(=O)N1CCN(S(=O)(=O)c2ccc3c(c2)oc(=O)n3C)CC1	/	/	/	-4.0	/	/
Cc1cc(N2CCN(CCO)CC2)n2nc(C)nc2n1	/	/	/	7.5	/	/
CC(NS(=O)(=O)c1cccc(Cl)c1)C(=O)Nc1ccc(-c2nc3ccccc3s2)cc1 (stereo not drawn)	-2.9	-8.0	-2.0	0.2	-0.6	/
COc1cc(/C=C2/NC(=O)N(Cc3ccccc3F)C2=O)cc(OC)c1O	0.8	20.6	-47.8	40.5*	-1.1	-12.2
COc1ccc(C2C(C(=O)N3CCN(C)CC3)c3cc(OC)c(OC)cc3C(=O)N2C)cc1 (stereo not drawn)	13.4	-2.4	0.1	11.7	-1.9	/
COc1cc(NCCCC(C)N)c2ncccc2c1 (stereo not drawn)	2.7	/	1.4	65.1*	0.3	108.0*
O=C(COc1ccccc1C(=O)NCc1ccccc1)Nc1ccc(I)cc1	/	/	/	4.1	/	/
CCCCCCCCN1C(=O)[C@H](CC(=O)NCc2ccc(OC)c(OC)c2)C[C@@]2(C(=O)OC)CC(C)(C)CC=C12	/	/	/	37.4*	/	3.3
CC(C)C[C@H]1COc2cccc(F)c2S(=O)(=O)N1Cc1cn(Cc2ccc(F)cc2)nn1	/	/	/	-3.0	/	/
CN(C)C(=O)c1c2c(nc3ccccc13)-c1ccccc1CC2	-5.2	31.9	-2.8	32.9*	-2.7	-20.9
COc1ccccc1N1CCN(c2ccc(S(=O)(=O)N3CCN(C)CC3)cn2)CC1	/	/	5.5	33.0*	/	-12.3
COc1ccc(C(=O)/C=C/C(=O)N(CC(=O)NC2CCCCC2)Cc2ccccc2)c(O)c1	22.2	12.2	1.8	-3.8	-0.2	/
Cn1nc(-c2ccccn2)nc2c(=O)n(C)c(=O)nc1-2	21.6	/	-11.1	102.1*	16.3*	104.2*
COc1ccc(S[C@]2(C(=O)N3CCN(C(C)=O)CC3)CC(=O)N(C(=O)Nc3ccc(C)c(Cl)c3)[C@@H]2c2ccc(OC)cc2)cc1	/	/	/	8.7	/	/
Cc1ccc2nc(C(C)(C)C)c(Cc3ccccc3C(F)(F)F)n2c1	/	/	/	30.0*	/	16.7
COCc1ccc(-c2c(-c3ccccc3OC)sc3cc4c(cc23)OCO4)cc1	/	/	-5.0	3.4	/	/
CN(Cc1ccc(F)cc1)C(=O)c1cccc2c1C(=O)N(Cc1cccnc1)C2	/	/	/	2.8	/	/
O=C(c1ccc(C(F)(F)F)cc1)N1CCC(=O)N([C@H](COCc2ccc(C(F)(F)F)cc2)Cc2ccccc2)CC1	/	/	/	33.7*	/	6.7
Cc1cccc(-n2ncc3c(N)ncnc32)c1	2.1	-2.7	5.9	30.4*	-0.9	-15.9
N#C/C(=C\Nc1ccc2c(c1)OCCO2)c1nc(-c2ccccc2)cs1	2.9	-6.7	-10.3	0.8	2.9	/
COc1ccc2cc(C(=O)NCc3ccco3)c(=Nc3ccc(C(=O)O)cc3)oc2c1	-7.2	10.8	-3.3	-0.7	0.1	/
SMILES	BJeLR viability	DUSP3 inh	MazF activator	CCHF vOTU inh-1	3CLpro inhibitor	CCHF vOTU inh-2
CCOc1cc(C(C(=O)NCC2CCCO2)N(C(=O)Cn2nnc3ccccc32)c2ccc(NC(C)=O)cc2)ccc1O (stereo not drawn)	7.0	29.7	0.8	12.1	10.2	/
CN(C)c1ccc2cc(S(=O)(=O)O)cc(O)c2c1	/	/	-13.6	38.2*	/	-93.1
COc1ccc(OC)c(S(=O)(=O)Nc2ccc(O)c3ccccc23)c1	-2.4	-0.9	2.1	65.6*	0.4	-13.3
CCOC(=O)[C@]12CCCCC/C=C\1N(Cc1ccc(OC)cc1)C(=O)[C@H]2CC(=O)N1CCN(C(=O)C2CC2)CC1	/	/	/	3.9	/	/
Cc1cccc(C)c1NC(=O)[C@@H]1CC(=O)O[C@@H]1c1ccccc1	/	/	/	-8.0	/	/
CCC(CNc1cc(OC)cc2cccnc12)NC1CCCCC1 (stereo not drawn)	6.6	54.1*	4.6	109.8*	4.6	102.3*
Cc1c(NC(=O)C(C)OC(=O)c2ccc([N+](=O)[O-])s2)c(=O)n(-c2ccccc2)n1C (stereo not drawn)	9.5	0.5	9.2	41.0*	3.0	45.1*
CN1C(C(=O)Nc2cccc(O)c2)=CC(c2cccs2)=NS1(=O)=O	2.3	5.5	-1.0	32.6*	2.6	-6.8
Cc1noc(C)c1C(C)C1=CCCCC1 (stereo not drawn)	/	/	/	-0.3	/	/
COc1cccc(CNC(=O)C2C3C=CC4(CN(Cc5ccccc5)C(=O)C24)O3)c1OC (stereo not drawn)	/	/	/	-8.3	/	/
CNC(=O)CSc1nc(-c2ccccc2)c(-c2ccccc2)o1	4.5	14.4	-1.1	14.0	4.9	/
COC(=O)c1cc(-c2cccc(C#N)c2)c(=O)n2c1CCC2	/	/	/	-0.4	/	/
COCCNC(=O)NC12CC3(C)CC(C)(CC(C)(C3)C1)C2	6.5	2.1	-5.1	35.0*	-0.9	-4.2
Cn1c(=O)c(=O)n(C)c2cc(S(=O)(=O)N3CCN(c4ccccc4Cl)CC3)ccc21	/	/	/	4.4	/	/
CS(=O)(=O)N1Cc2ccccc2CC1C(=O)O (stereo not drawn)	/	16.5	0.6	2.0	5.0	/
CCOc1cc(/C=N/Nc2ncnc(Cl)c2N)ccc1O	-4.7	-4.1	3.9	6.2	-0.8	/
O=c1cc(-c2ccc(O)c(-c3c(O)cc(O)c4c(=O)cc(-c5ccc(O)cc5)oc34)c2)oc2cc(O)cc(O)c12	-0.9	12.4	-2.7	30.2*	-3.2	-3.1
CCN(CC)c1ccc(C=Nc2ccc(N(C)C)cc2)c(O)c1	-1.2	34.6	532.4*	74.1*	-0.9	-1.8
O=C(COC(=O)c1ccccc1SCC(=O)N1CCCC1)Nc1ccc(OC(F)F)cc1	8.1	/	-1.7	-2.7	/	/
O=C(Nc1ccc(F)cc1)OCc1cn(Cc2ccc(F)cc2)nn1	/	/	/	3.5	/	/
COc1ccc(Cn2c(NC(=O)c3ccccc3)nc(Cc3ccccc3)c2-c2ccccc2)c(OC)c1	/	/	/	1.0	/	/

Screening results (PubChem BioAssay)
